Only some compounds are listed: those with a hit (about 5.9% of all), similar ones and a draw of the others.
GLP-1R inv ag – GLP-1 receptor (human) inverse agonism; P43220; HEK293 GLP-1R CRE-luciferase, luminescence, 24 h; GLP-1R form is constitutively active; Potency, µM (highest dose often 38.3 µM), inactives show top-dose activity change, negative = inhibition, actives largely listed as inhibitors; hit rate 1.6% among 410,000; also: % is scaled to controls: 0 for no effect and ±100 for the full control effect; nearly all actives have a fitted effect of over 55% in size
Target sequence (P43220 whole entry, looked up): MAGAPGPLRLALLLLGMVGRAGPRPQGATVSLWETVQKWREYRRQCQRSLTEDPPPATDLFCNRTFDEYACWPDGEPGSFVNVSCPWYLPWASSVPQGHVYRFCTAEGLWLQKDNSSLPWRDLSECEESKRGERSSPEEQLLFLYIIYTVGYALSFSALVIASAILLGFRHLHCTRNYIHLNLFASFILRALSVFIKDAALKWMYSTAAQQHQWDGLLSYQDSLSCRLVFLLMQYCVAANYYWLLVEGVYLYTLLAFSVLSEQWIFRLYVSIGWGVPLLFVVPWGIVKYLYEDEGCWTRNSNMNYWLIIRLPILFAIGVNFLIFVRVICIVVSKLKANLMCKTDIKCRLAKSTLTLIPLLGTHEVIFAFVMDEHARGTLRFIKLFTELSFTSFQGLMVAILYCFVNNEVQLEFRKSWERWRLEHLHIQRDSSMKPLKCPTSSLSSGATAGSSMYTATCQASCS
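Seeding at 200 cells/uL, 12 h culture, 24 hr compound treatment, then luciferase reagent and a luminescence read; cells are HEK293 stably expressing a constitutively active GLP-1R plus cAMP-responsive luciferase.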
RORg inh – ROR gamma (mouse) transcription inhibition; hit rate 5.4% among 310,000; Drosophila S2 Gal4-RORgamma UAS-luciferase reporter, 20 h; AID 2551; Potency, µM (highest dose often 53.6 µM), inactives show at the top dose activity change, negative = inhibition, usual class: inhibitors; also: % is scaled to controls: 0 for no effect and ±100 for the full control effect; nearly all actives have a fitted effect of over 60% in size
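Stable Schneider cell line, Gal4 DNA-binding domain fused to ROR gamma, UAS-luciferase. Cmpd 1 hr RT → CuSO4 700 uM final → 20 hr RT → luciferase reagent 10 min → luminescence.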
GLP-1R agonist – GLP-1 receptor (human) agonism; Potency, µM (series often up to 45.6 µM), inactives show top-dose activation, actives largely listed as activators; AID 624172; hit rate 0.007% among 380,000; HEK293 GLP-1R CRE-luciferase, luminescence, 4-6 h; cells express a hypersensitive GLP-1R form; also: % of control where 0% means no effect
HEK293 tox – cytotoxicity in counter-screen for GLP-1R inverse agonists | HEK293 cAMP-luciferase reporter cells, luminescence, 24 h | Potency, µM (series often up to 38.3 µM), without a hit: at the top dose activity change, negative = inhibition, hits mostly inhibitors | hit rate 0.13% among 410,000 | AID 624418;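 also: loss of luciferase light is scored as toxicity; % is scaled to controls: 0 for no effect and ±100 for the full control effect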
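Cells in DMEM/10% Nu serum/1% pen-strep, 1536-well format. Pre-incubated 12 h, dosed with 23 nL compound, incubated a further 24 h. Luciferase detection, 12 min at room temp, luminescence.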
Gal4-VP16 FLuc – inhibits Gal4-VP16 luciferase reporter, ROR gamma counter-screen. Drosophila S2 Gal4-VP16 UAS-luciferase, luminescence, 20 h. Potency, µM (series often up to 53.6 µM), without a hit: at the top dose activity, negative = inhibition, most hits filed as inhibitors. hit rate 3.5% among 310,000. AID 2546;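 also: Gal4-VP16 expression switched on by copper sulfate through the metallothionein promoter; % is scaled to controls: 0 for no effect and ±100 for the full control effect; nearly all actives have a fitted effect of over 50% in size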
* = called active by the depositor; u = inconclusive; x = not tested or not shown; [ ] = another dose, or the depositor's remark. Calls follow the shape of the dose curve; as a rule, active = well fitted curve in the direction sought with a large enough effect; inconclusive = small, poorly fitted or top-dose-only effect, or another doubt; inactive = no such curve, though single readings can be large; an effect the other way counts as inactive or inconclusive. Potency is read from the fitted curve at half-maximal effect.

SMILES	GLP-1R inv ag	RORg inh	GLP-1R agonist	HEK293 tox	Gal4-VP16 FLuc
Cc1cc2ccccc2n1CCNC(=O)C(C)Oc1ccccc1 (configuration not stated)	u	7.1µM*	5%	0%	u
O=C(Nc1nc2c(F)cccc2s1)c1ccco1	6%	u	-2%	-13%	-3%
Cc1cccc(-c2n[nH]c(=S)n2-c2ccccc2)c1[N+](=O)[O-]	6%	13µM*	-14%	-19%	u
CCc1nc2c(cnn2-c2ccc(Cl)cc2)c(=O)n1-c1ccc(OC)c(Cl)c1	3%	x	x	-4%	x
COc1cc(/C=C\C(=O)N2CCC=CC2=O)cc(OC)c1OC	x	5µM*	x	x	5µM*
CCN(CC)c1nn2c(=O)c(C(=O)NCc3ccccc3Br)cnc2s1	9%	x	x	-4%	x
Cc1csc(N=Nc2ccc(N(C)C)cc2)[n+]1[O-]	u	x	-7%	4µM*	x
COc1ccc(C(=O)NCC(=O)N2CCNC(=O)C2)cc1OC	2%	-10%	8%	-2%	1%
CC1=C(C(=O)Nc2ccc(C)cc2C)C(c2ccccc2F)n2nc(SCC(=O)c3ccc(C)cc3)nc2N1 (configuration not stated)	8%	x	x	13%	x
COc1c(C)cc(Br)cc1C(=O)NC(=S)NCc1ccco1	u	11µM*	4%	5%	u
COc1cccc(CNC(=O)C(=O)NCC(c2ccco2)S(=O)(=O)c2cccs2)c1 (configuration not stated)	-3%	x	x	1%	x
CC1=NN(C(=O)c2cccnc2)C(O)(C(F)(F)F)C1 (configuration not stated)	u	7.9µM*	4%	u	13µM*
CSc1ncnc2c1ncn2CCCNC1CCN(Cc2ccccc2)CC1	u	x	-3%	-10%	x
CC(C)(C)S(=O)(=O)c1cnc2c(-c3ccc(Cl)cc3)cnn2c1N	0%	2.8µM*	-15%	-12%	-10%
N/C(=N\S(=O)(=O)c1cc(C(F)(F)F)cc(C(F)(F)F)c1)c1ccc(Cl)cc1	2.5µM*	u	-7%	u	u
CCOC(=O)N1CCN(S(=O)(=O)c2ccc(C(=O)Nc3nnc(C4CC4)o3)cc2)CC1	18%	1.8µM*	-4%	-1%	3.2µM*
COc1ccc(CCN(C)C(=S)NC(=O)c2ccc(F)cc2Cl)cc1OC	-9%	1.6µM*	10%	-16%	4µM*
O=C(Nc1ccccc1)Nc1sccc1-c1nc2ccccc2s1	-8%	7.9µM*	11%	-1%	4%
COc1cccc(/C=C/c2onc(C)c2S(=O)(=O)N2CCC(C(=O)N3CCC(C)CC3)CC2)c1	12%	x	x	-3%	x
CSc1ccc(NC(=O)C2(C)CCN2C(=O)c2ccccc2CCc2ccccc2)cc1 (configuration not stated)	10µM*	x	-3%	3%	x
CSc1nc(Sc2ccc(Cl)cc2)c2ccccc2n1	5%	16µM*	-1%	-4%	-11%
[2H]c1c([2H])c([2H])c(C(=O)c2sc(N3CCCCCC3)nc2-c2ccccc2)c([2H])c1[2H]	u	-36%	1%	13%	1%
Cc1cccc(NC(=O)CN2C(=O)COc3ccc(S(=O)(=O)N4CCC(C)CC4)cc32)c1C	-1%	x	x	-1%	x
Cc1onc(-c2ccccc2Cl)c1C(=O)Nc1nnc(-c2ccc(Br)cc2)s1	10µM*	10µM*	-7%	-18%	22µM*
Cc1ccc(/C=N/NC(=O)C2COc3ccccc3O2)s1 (configuration not stated)	u	x	22%	u	x
O=C1CC(=O)CC(c2ccccc2)C1	-3%	-2%	-1%	6%	3%
CC1CCc2c(sc(NC(=O)CCCOc3ccc(C(C)(C)C)cc3)c2C(N)=O)C1 (configuration not stated)	34%	x	x	9%	x
S=c1[nH]nc(-c2cccs2)n1Cc1ccccc1	-4%	2.8µM*	4%	2%	u
COc1cccc(NS(=O)(=O)c2ccc3c(c2)CCCN3C(=O)C2CCC2)c1	-16%	x	x	-4%	x

Screening data from PubChem.
